This is part of a sample that, as a whole, favours compounds with a hit. Of some 83,000 tested, about 20% had one in any assay.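 48-hour exposure, single concentration, 96-well plates; percent growth endpoint where 0 means no net growth. Active: below 10.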 Unmarked numbers belong to inactive results. Calls of active or inactive are those of the source.

The assay has as its system HL-60(TB) leukemia. As to the kind of experiment: NCI-60 one-dose screen, 48 h (100 = growth as untreated, 0 = no growth, -100 = all killed). Conditions: 10 µM unless noted.
Turning to `O=C1NC(=O)[C@@H](c2cn3c4c(cccc24)CCC3)[C@@H]1c1c[nH]c2ccccc12`, the growth was -21% (active).
Then `CC(C)C[C@H](NC(=O)Cn1ccc(NCc2ccccc2)cc1=O)B(O)O`, with 3.72% (active); and `Cn1c(=O)c(C#N)c(-c2ccco2)n2c(S(=O)(=O)Cc3ccccc3)nnc12`, with 103%.
On to `O=C(Nc1cc(C(F)(F)F)cc(C(F)(F)F)c1)Nc1ccc(OCc2nnc(-c3ccc(Cl)cc3)o2)c(F)c1`, for which the growth is 5.4% (active).
Then `O=C(c1ccccc1)[C@@H](c1ccccc1)[C@]1(O)C(=O)Nc2ccccc21`, with 107%; and `CN1CCN(c2ccc(NC3=C(Cl)C(=O)c4ncccc4C3=O)cc2C(F)(F)F)CC1`, with -16.2% (active).
Consider `CN(C)C=Nc1cc(Cl)ccc1Cl`, for which the growth is 102%.
Turning to `O=S(=O)(Nc1ccc(F)cc1)c1ccc(-c2cnc(C3CC3)o2)cc1`, the growth is -28.1% (active).
For the molecule `CN1CCN(C(=O)[C@]23CCC(C)(C)C[C@H]2C2=CC[C@@H]4[C@@]5(C)C/C(=C/c6ccncc6)C(=O)C(C)(C)[C@@H]5CC[C@@]4(C)[C@]2(C)CC3)CC1`, the growth is -41.7% (active).
Next, `Cc1ccc(C(=O)C2=C(O)C(=O)N(Cc3cccnc3)C2c2ccccc2F)o1` (stereo not given): 99.7%; `Cc1nnc2c(Cc3ccccc3)nc3ccccc3n12`: 95.7%; `O=c1c(F)cn(Cc2ccccc2CCl)c(=O)n1Cc1ccccc1CCl`: -63.6% (active).
Then `CCN1CCN(c2nc(NNC(=O)c3ccccc3)nc(N3CCN(C(c4ccccc4)c4ccccc4)CC3)n2)CC1`, with 23.3%; and `CS(=O)(=O)Nc1ccc(C(=O)NC(C(=O)NO)c2ccc(-c3cccc(F)c3)cc2)cc1` (stereo not given), with 103%.
Regarding `C=C(OC(C)=O)c1ccccc1`, the growth was 72.9%.
As to `COC(=O)c1cc2oc(/C=N\NC(=O)c3cc4oc(C)c(C)c4[nH]3)cc2[nH]1`, the growth was 103%.
Then `O=S1(=O)N(CCNc2nccc(-c3c(-c4cccc(O)c4)nc4sccn34)n2)CCN1Cc1ccccc1`, with 91.8%; and `CCCCNC(=O)c1cc([N+](=O)[O-])cc(C2CCCCC2)c1O`, with 19.8%.
Next, `N#Cc1c(NC(=O)NCc2ccccc2)sc2c1CCCC2`: -4.95% (active); `COc1cc2c(c(OC)c1OC)CCC(c1cccc(C(=O)Nc3ccc([N+](=O)[O-])cc3)c1)O2` (stereo not given): 38.8%; `O=C(Nc1ccc([N+](=O)[O-])cc1)C(=O)Nc1ccc([N+](=O)[O-])cc1`: 118%.
Regarding `c1ccc(CSc2ncnc3nc[nH]c23)nc1`, the growth is 96.4%.
With `COc1cc(/C=N/NC(=O)c2ccc3nc(-c4ccc(Cl)cc4)[nH]c3c2)cc(OC)c1OC`, the growth was 44.9%.
Next, `CCN(CC)CCCC(C)Nc1ccc2ccc(Cl)cc2n1` (stereo not given): 101%; `CCCCCCC/C=N/NC(=O)c1ccc(-n2cc(-c3ccccc3)nn2)cc1`: 95.2%; `Cn1c(=O)c2c(nc(N/N=C/c3ccccc3Cl)n2C)n(C)c1=O`: 91.6%.
Next, `Cc1cc(C(C#N)c2ccc(Cl)cc2)c(Cl)cc1NC(=O)c1cc(I)cc(I)c1O` (stereo not given): 17.4%; `O=[N+]([O-])CC(c1ccccc1)c1c[nH]c2ccccc12` (stereo not given): 7.86% (active).
Then `COc1ccc(C(=O)/C=C/c2ccc(C)cc2)cc1OC`, with 58.4%; and `CCOC(=O)c1cnc2cc(Cl)c(F)cc2c1Nc1cccc(NS(C)(=O)=O)c1`, with 105%; and `O=c1c2cccc3c(N4CCOCC4)ccc(c32)c2nc3ccccc3n12`, with 80.2%.
Take `COc1cc(C(=O)/C=C/c2c(C(F)(F)F)nc3sccn23)cc(OC)c1OC`: the growth is -20% (active).
On to `CN(Cc1cccc(C(F)(F)F)c1)C(=O)[C@@H](CC(=O)N1CCC(N2CCCCC2)CC1)N1C(=O)[C@@H](N2C(=O)OC[C@@H]2c2ccccc2)[C@H]1/C=C/c1ccccc1`, for which the growth was 70.1%.
On to `Cc1sc(NC(=O)c2ccc(C(C)(C)C)cc2)c(C(=O)O)c1C`, for which the growth is 45.2%.
Then `Cc1ccc(/C=C2\C(=O)N(C)c3ccc(S(=O)(=O)Nc4ccc(C(C)(C)C)cc4)cc32)s1`, with 93.1%; and `COc1ccc(Cc2cnc(NC(=O)c3ccc4c(c3)OCCO4)s2)cc1`, with -42.1% (active); and `S=C1SCN(CCc2ccccc2)CN1CCc1ccccc1`, with 89.7%.
Regarding `S=C(N/N=C/c1cc(Cl)cc(Cl)c1)NC12CC3CC(CC(C3)C1)C2`, the growth was 104%.
Then `COc1ccc(/C(C#N)=C/c2cc(OC)c(OC)c(OC)c2)cc1`, with 14.8%; and `CCCCCc1ccc(S(=O)(=O)Nc2cc(-c3csc(NC(C)=O)n3)ccc2N2CCN(C)CC2)cc1`, with -61.7% (active).

These data come from PubChem BioAssay (NCI).
